In PubChem BioAssay (NCI):
About 83,000 compounds went through this panel and 20% of them were active in at least one assay; those are over-represented in the sample as a whole.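 Growth was measured after 48 h exposure to one concentration of compound in 96-well plates. Values under 10 count as active.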 Unmarked numbers belong to inactive results. Activity calls are given as the source filed them.

Tests used:
Assay in all cases: NCI-60 one-dose screen, 48 h (100 = growth as untreated, 0 = no growth, -100 = all killed)
Conditions in all cases: 10 µM unless noted
SK-MEL-2 melanoma = system: SK-MEL-2 melanoma
EKVX NSCLC = system: EKVX NSCLC
SN12C renal = system: SN12C renal
UO-31 renal = system: UO-31 renal
TK-10 renal = system: TK-10 renal
ACHN renal = system: ACHN renal
CAKI-1 renal = system: CAKI-1 renal
A498 renal = system: A498 renal
CCRF-CEM leukemia = system: CCRF-CEM leukemia
MOLT-4 leukemia = system: MOLT-4 leukemia
SR leukemia = system: SR leukemia
RPMI-8226 leukemia = system: RPMI-8226 leukemia
OVCAR-8 ovarian = system: OVCAR-8 ovarian
OVCAR-4 ovarian = system: OVCAR-4 ovarian
SK-OV-3 ovarian = system: SK-OV-3 ovarian
IGROV1 ovarian = system: IGROV1 ovarian
OVCAR-3 ovarian = system: OVCAR-3 ovarian
HS 578T breast = system: HS 578T breast
NCI/ADR-RES ovarian = system: NCI/ADR-RES ovarian
OVCAR-5 ovarian = system: OVCAR-5 ovarian

Row | SMILES | growth (SK-MEL-2 melanoma) | growth (EKVX NSCLC) | growth (SN12C renal) | growth (UO-31 renal) | growth (TK-10 renal) | growth (ACHN renal) | growth (CAKI-1 renal) | growth (A498 renal) | growth (CCRF-CEM leukemia) | growth (MOLT-4 leukemia) | growth (SR leukemia) | growth (RPMI-8226 leukemia) | growth (OVCAR-8 ovarian) | growth (OVCAR-4 ovarian) | growth (SK-OV-3 ovarian) | growth (IGROV1 ovarian) | growth (OVCAR-3 ovarian) | growth (HS 578T breast) | growth (NCI/ADR-RES ovarian) | growth (OVCAR-5 ovarian)
1 | CC(C)=NNc1ccccn1 | 83.2% | 18.8% | 45.4% | 29.5% | 39% | 27.9% | 29.1% | 78.1% | 26.8% | 25.4% | 32% | 70.3% | 29% | 12% | 26.2% | 63.2% | 18.8% | 79.5% | 33.5% | 
2 | COC(=O)c1c2c(c(C)[n+]([O-])c1C)C(=O)C=C(NCc1ccc(OC)cc1)C2=O | -22.2% (active) | -57.6% (active) | -63% (active) | -9.55% (active) | 28.4% | -11.5% (active) | 0.875% (active) | -15.4% (active) | 3.4% (active) | -35.5% (active) | -0.642% (active) | -16.5% (active) | 1.17% (active) | -98.5% (active) | 8.27% (active) | -61.5% (active) |  | -10.2% (active) | -7.81% (active) | -54.6% (active)
3 | CC1(C)CC[C@]2(C(=O)O)CC[C@]3(C)C(=CC[C@@H]4[C@@]5(C)C/C(=C/O)C(=O)C(C)(C)[C@@H]5CC[C@]43C)[C@@H]2C1 | 104% | 88.6% | 65.7% | 57.7% | 58.1% | 20% | 48.6% | 85.6% | 16.3% | 7.85% (active) | 36.3% | 13.2% | 29.3% |  | 89.8% | 31.4% | 21% | 74.1% | 38.8% | 81.4%
4 | Cc1nc2c(=O)[nH]c(SCC(=O)Nc3cccc(F)c3)nc2[nH]c1=O | 103% | 104% | 100% | 84% | 105% | 105% | 89.3% | 111% | 90.8% | 100% | 132% | 110% | 103% | 101% | 115% | 108% | 111% | 101% | 107% | 
5 | N=C(N)c1ccc(-c2ccc(-c3cc(Cl)cc(Cl)c3)o2)o1 | -43.5% (active) | -88.2% (active) | -67.6% (active) | -68.1% (active) | -76.3% (active) | -88.7% (active) | -74.7% (active) | 58.8% | -39.1% (active) | -60.4% (active) | -50% (active) | -33.6% (active) | -41.7% (active) |  | -59% (active) | -52.5% (active) | -87.9% (active) | 64.8% | -38.5% (active) | -72.2% (active)
6 | O=S(=O)(Nc1ccc(Cl)cc1)c1ccc(-c2cnc(C3CC3)o2)cc1 | 39.8% | 47.9% | 36.4% | 41.5% | 54.2% | 35.4% | 31.6% | 0.162% (active) | 11.4% | 14.2% | 9.93% (active) | 15% | 29.2% |  | 30.2% | 33% | -17.3% (active) | 4.3% (active) | 4.42% (active) | 43.9%
7 | C=C(C)[C@@H]1CC[C@]2(C(=O)OC)CC[C@]3(C)[C@H](CC[C@@H]4[C@@]5(C)C/C(=C/NC(N)=S)C(=O)C(C)(C)[C@@H]5CC[C@]43C)[C@@H]12 | 103% | 91.3% | 58.9% | 73.4% | 111% | 77.6% | 66.4% | 114% | 84.7% | 70.3% | 81.6% | 69.6% | 97.5% | 84.2% | 97.7% | 70.6% |  | 91.7% | 104% | 118%
8 | O=C1/C(=C/c2ccc(Cl)cc2)COc2ccc(O)c(O)c21 | 69.9% | 51.7% | -51.5% (active) | -98.5% (active) | 16.7% | -66.3% (active) | -13.8% (active) | 114% | 4.29% (active) | 3.43% (active) | 15% | 1.87% (active) | 4.8% (active) |  | 65.7% | -38% (active) | -27.2% (active) | 20.4% | 3.66% (active) | -22.9% (active)
9 | O=C(CSc1nnc2n1S(=O)(=O)c1ccccc1N2c1ccccc1)Nc1nc2ccc(F)cc2s1 | 56.8% | 103% | 118% | -15.4% (active) | 125% | 91.3% | 85.3% | 122% | 127% | 86.8% | 62.9% | 76.5% | 84.9% | 99.5% | 108% | 34.7% |  | 101% | 92.8% | 94.7%
10 | O=C1c2c(c3c4ccccc4[nH]c3c3ccc4ccccc4c23)C(=O)N1CCN1CCCCC1 | 90.5% | 75.5% | 22.6% | 39.7% | 87.4% | 12.7% | 24.7% | 45.7% | 3.2% (active) | 7.16% (active) | 2.17% (active) | 9.02% (active) | 25.6% | 64.8% | 53.7% | 52.8% |  | 90.2% | 40.9% | 74.8%
11 | O=C(O)CCCN1C(=O)/C(=C/C(Cl)=C/c2ccccc2)SC1=S | 59.3% | 40.2% | -6.97% (active) | -46% (active) | 30.3% | -93.1% (active) | 24.2% | 87.5% | 2.55% (active) | 9.65% (active) | 13% | -13.1% (active) | 19.1% |  | 110% | 7.37% (active) | 13.6% | 31.6% | 3.81% (active) | 59%
12 | O=c1oc2ccccc2cc1C1=NN=C(SCc2ccccc2)SC1 | 116% | 101% | 103% | 73.7% | 108% | 96.9% | 87.4% | 119% | 95.3% | 97% | 89.4% | 98.7% | 101% |  | 97.8% | 101% | 103% | 103% | 105% | 105%
13 | CN1CCN(C(=O)c2ccc(NC(=O)Nc3ccc(-c4nc(N5CCOCC5)c5cccn5n4)cc3)cc2)CC1 | -8.25% (active) | -22.8% (active) | 5.33% (active) | -14.6% (active) | -23.5% (active) | -6.03% (active) | 15.3% | -51.5% (active) | 16.9% | 0.147% (active) | 3.45% (active) | -2.3% (active) | -3.62% (active) | -20.2% (active) | -31.2% (active) | -29.2% (active) |  | -28.9% (active) | 60.5% | 0.331% (active)
14 | COC(=O)/C(CCC=C(C)C)=C1\[C@@H](OC(C)=O)C[C@@]2(C)[C@H]1C[C@@H](O)[C@H]1[C@@]3(C)CC[C@H](NCCN)[C@@H](C)[C@@H]3CC[C@@]12C | 92.6% | 82.2% | 81.2% | 69.4% | 101% | 99.6% | 88.3% | 94.4% | 79.4% | -13.2% (active) | -17.8% (active) | 70% | 86.3% | 90.2% | 93.6% | 86.6% |  | 77.9% | 93.4% | 104%
15 | C#Cc1cccc(Nc2ncnc3ccc(-c4cnc(N)nc4)cc23)c1 | 19.8% | 2.36% (active) | 7.3% (active) | -5.12% (active) | -9.72% (active) | 3.99% (active) | 2.19% (active) | -44.6% (active) | 35.7% | 19.6% | 40.6% | 22.8% | 49.6% | 46.1% | -2.3% (active) | -26.3% (active) |  | -7.24% (active) | 49.8% | 23.1%
16 | Nc1nc(=S)c2ncn(C3OC(COP(=O)(O)O)C(O)C3O)c2[nH]1 (centres undefined) | 14.9% | 31.8% | 29.8% | 25.1% | 8.92% (active) | 20% | 16.8% | 37.8% | 15.5% | 12.7% | 11.7% | 10.9% | 13.8% | 32.2% | 5.27% (active) | 44.2% |  | 67.5% | 20.9% | 36.8%
